The panel holds about 83,000 compounds, 20% with a hit somewhere; the sample as a whole holds those more often.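 Method: cells in 96-well plates; compound added at one concentration; 48 h incubation; percent growth measured; values under 10 scored active.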 Values without a mark were called inactive. The source made the active and inactive calls.
Columns and labels:
Experiment in all cases: NCI-60 one-dose screen, 48 h (100 = growth as untreated, 0 = no growth, -100 = all killed)
Conditions in all cases: 10 µM unless noted
[1] = test system: NCI-H23 lung
[2] = test system: NCI-H226 lung
[3] = test system: NCI-H322M lung
[4] = test system: HOP-62 NSCLC
[5] = test system: NCI-H460 lung
[6] = test system: HOP-92 NSCLC
[7] = test system: NCI-H522 lung
[8] = test system: A549/ATCC NSCLC
[9] = test system: 786-0 renal
[10] = test system: COLO 205 colon
[11] = test system: DU-145 prostate
[12] = test system: K-562 leukemia
[13] = test system: MALME-3M melanoma
[14] = test system: MDA-MB-231 breast
[15] = test system: RXF 393 renal
[16] = test system: SF-268 CNS
[17] = test system: SF-295 CNS
[18] = test system: SF-539 CNS
[19] = test system: UACC-257 melanoma
[20] = test system: M14 melanoma

Compound	growth [1]	growth [2]	growth [3]	growth [4]	growth [5]	growth [6]	growth [7]	growth [8]	growth [9]	growth [10]	growth [11]	growth [12]	growth [13]	growth [14]	growth [15]	growth [16]	growth [17]	growth [18]	growth [19]	growth [20]
Cc1cc(C)nc(SC2=C(Nc3ccc(O)cc3)C(=O)N(Cc3ccccc3)C2=O)n1	98.8% [40 µM]	89.7% [40 µM]	108% [40 µM]	100% [40 µM]	85.3% [40 µM]	38.1% [40 µM]	78.3% [40 µM]	63% [40 µM]	97.6% [40 µM]	108% [40 µM]	96.8% [40 µM]	78.1% [40 µM]	102% [40 µM]	80.7% [40 µM]	29.3% [40 µM]	74.6% [40 µM]	94.8% [40 µM]	94.2% [40 µM]	88.1% [40 µM]	105% [40 µM]
O=C1Nc2ccc(Br)cc2C12Oc1ccccc1C1CC(c3ccc(F)cc3)=NN12 (stereo not given)	89%	83.1%	96.3%	104%	98.5%	109%	81%	91%	105%	109%	100%	84.7%	103%	105%	102%	85.5%	97.9%	91.9%	104%	103%
Cc1[nH]c(-c2ccc3cc[nH]c3c2)c2c1C(=O)CCCC2	49.3%	52.4%	50.4%	32.3%	66.8%	37.1%	37%	51.9%	50.5%	40.6%	79.1%	26.2%	56.2%	43.2%	68.1%	64.8%	38.8%	48.6%	47.7%	51.6%
CSc1nc(NCc2ccccc2)c(C#N)c(-c2cccc([N+](=O)[O-])c2)n1	93.7%	94.5%	95.7%	89.2%	97%	77.7%	85.4%	88.4%	96.6%	110%	103%	90.7%	113%	82.7%	102%	94.3%	98.9%	104%	109%	98%
COc1ccc(-c2nc3ccc(-c4nc5ccc(N6CCN(c7ccncc7)CC6)cc5[nH]4)cc3[nH]2)cc1OC	36.9%	46%	81.2%	61%	83.5%	57.8%	-58% (active)	80.7%	76.4%	13.3%	42.7%	29.5%	-25% (active)	63%	85.1%	38.4%	49.8%	42.5%	11.6%	13.6%
Oc1cccc2ccc(N/N=C/c3cc(CN4CCOCC4)c(O)c4ncccc34)nc12	-2.08% (active)	26.5%	27.7%	7.13% (active)	-7.47% (active)	43.5%	-13.7% (active)	5.15% (active)	19.4%	12.2%	22.4%	13.4%	16.3%	20%	10.4%	18.7%	17.5%	9.66% (active)	17.8%	4.83% (active)
c1ccc(-c2cc3n4c(-c5ccccc5)nn(-c5ccccc5)c4cnc-3n2)cc1	58.1%	73.4%	23.6%	102%	54.9%	51.2%	9.2% (active)	31.3%	75.5%	75.1%	38.6%	104%	60.1%	36.2%	-16.1% (active)	46.1%	30.7%	48%	22.1%	71.4%
Brc1ccc(-c2csc(Nc3ccccn3)n2)cc1	58.8%	73%	95.2%	85.4%	91.5%	73%	78.2%	91.3%	88.5%	107%	109%	57.1%	76.3%	86.3%	118%	115%	99.9%	102%	105%	96.9%
COc1ccc(S(=O)(=O)N2CCCCCC2)cc1NC(=O)c1[nH]c(C)c2c1CCCCC2=O	30.4%	45.5%	35.8%	26.8%	42.2%	31.5%	27.3%	29.6%	34.9%	26.8%	58%	21.4%	55.6%	36.3%	34.7%	52.8%	25.5%	29.9%	34.5%	42.8%
CCOC(=O)n1cc(-c2nonc2-c2cn(C)c3ncccc23)c2ccccc21	79.2%	58.7%	87.3%	87.8%	64.2%	66.1%	71.1%	82%	88.8%	93%	97.1%	40.6%	84.4%	63.8%	81.7%	82.2%	82.8%	92.3%	98%	90.1%
O=C1/C(=C/C(Cl)=C/c2ccccc2)SC(=S)N1CCc1ccc(O)cc1	-18.1% (active)	55.7%	44%	-6.2% (active)	0.138% (active)	-1.85% (active)	-7.91% (active)	-5.56% (active)	-47% (active)	-9.3% (active)	15.8%	5.68% (active)	-2.34% (active)	27.3%	-46.1% (active)	19.8%	4.96% (active)	3.33% (active)	17.4%	-12.7% (active)
CN1CCN(Cc2ccc(NC(=O)c3cncc(C#Cc4cncn5ccnc45)c3)cc2C(F)(F)F)CC1	63.1%	34.4%	105%	81.4%	64.3%	38.8%	47.3%	74%	87.5%	32.3%	86.2%	4.35% (active)	2.25% (active)	54.5%	90.4%	92.4%	91.7%	52.4%	58.4%	7.22% (active)
O=C1CSC(=S)N1CCc1ccc(O)cc1	95%	108%	98.1%	85.2%	99%	66.9%	46.8%	96.7%	40%	106%	33.5%	58.2%	85.3%	91.3%	95.9%	86.2%	97.5%	85.2%	92%	87.9%
COc1ccc(-c2nc3ccc(-c4nc5ccc(N6CCN(c7ccc(F)cc7)CC6)cc5[nH]4)cc3[nH]2)cc1OC	60.7%	66.6%	88.5%	75.6%	71.1%	63.6%	45.3%	77.3%	79.5%	30.4%	80.3%	17.7%	43.9%	107%	68.6%	82.6%	76%	68.2%	104%	61.8%
O=c1c2c3c(sc2nc(N/N=C/c2cn(-c4ccccc4)nc2-c2ccc(Cl)cc2)n1Cc1ccccc1)CCCC3	106%	102%	111%	98.5%	97.7%	74.2%	84.7%	83.6%	95.2%	109%	116%	3.49% (active)	115%	113%	118%	91.8%	62.2%	95.9%	92%	98.1%
